Screens from PubChem.
FXN GAA850 act – frataxin GAA850 promoter activation; 360,000 compounds, 0.56% hits; activation, % at 6 µM; HEK293 lucGAA850 FXN promoter luciferase reporter, 24 h; percent of 10 µM SAHA response;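 active = activation above the average of all compounds screened plus 3 SD, cutoff fixed separately per campaign, cut at about 7.5% in these data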
CFTR F508del cor – CFTR F508del correction in bronchial cells; CFBE cells, YFP halide quenching; stimulated with forskolin plus potentiator P3; % fluorescence drop versus neutral controls; activity (quench increase), % at 7.58 µM; 350,000 compounds, 0.36% hits; AID 720511;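 active = mean added fluorescence quench of at least 8% versus neutral control, with both replicates also reaching 8%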;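 also: cells transiently co-express mutant CFTR-F508del with the halide-sensitive YFP; corrector assay measuring rescue of mutant channel to the surface after 24 h compound exposure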
EWS-Fli block – inhibitors of EWS/Fli oncoprotein transcriptional activity; 350,000 compounds, 0.67% hits; A673 NR0B1-luciferase reporter, viability-normalised; inhibition, % at 12.6 µM;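 active = mean inhibition of at least 50% after viability correction, with every replicate also passing that limit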;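 also: firefly luciferase signal divided by Alamar Blue viability fluorescence both relative to DMSO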
PAX8 reporter – PAX8 transcriptional activity inhibition; RMG-I TPO-luciferase reporter, SteadyGlo, 24 h; inhibition, % at 12.6 µM; 360,000 compounds, 1.2% hits; AID 652154;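 active = mean replicate inhibition at least 60% with every replicate also reaching 60%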;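 also: luciferase light reporting Pax8 driven TPO promoter activity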
Env fusion inh – HIV envelope-mediated fusion inhibition; inhibition, % at 12.3 µM; HeLa-JRFL Env/CEM21 cell fusion, luciferase; AID 651610; 360,000 compounds, 1.1% hits;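 active = mean replicate inhibition score of at least 50 and every replicate individually at or above 50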
Hits are given with their value; i = inactive; ? = inconclusive; nt = no result given; [ ] = remark or other dose. This is a sample that favours compounds with a hit; in the whole collection about 2.5% have one here.

SMILES	FXN GAA850 act	CFTR F508del cor	EWS-Fli block	PAX8 reporter	Env fusion inh
O=C(c1[nH]ncc1-c1ccccc1)C1CO1 (stereo not drawn)	i	i	i	i	i
C[C@H](CO)N1C[C@H](C)[C@H](CN(C)S(=O)(=O)c2ccccc2)Oc2ccc(NC(=O)Cc3cn(C)c4ccccc34)cc2CC1=O	nt	i	i	i	94[16.7 µM]
Cc1ccc(S(=O)(=O)N[C@@H]2CC[C@@H](CCNS(=O)(=O)Cc3ccccc3)O[C@@H]2CO)cc1	nt	i	i	i	i
C[C@@H]1CN([C@H](C)CO)C(=O)c2cc(NS(C)(=O)=O)ccc2O[C@H]1CN(C)Cc1ccc(Cl)c(Cl)c1	nt	i	i	i	i
O=C(c1cccc(F)c1)N1CC[C@@H]2[C@H](CO)Nc3ccc(-c4ccccc4F)cc3[C@@H]21	nt	10.7	i	i	nt
COc1ccc(/C=C2\SC(=O)N(CCNC(=O)C3=COCCO3)C2=O)cc1	i	8.0	i	i	i
c1ccc(CNc2c3ccccc3nc3ccccc23)cc1	i	10.9	i	i	i
CCC(=O)NC(c1ccc(Cl)cc1Cl)c1ccc2cccnc2c1O (stereo not drawn)	i	i	i	66.1	i
CC(C)c1ccc(NC(=O)CN2C(=O)NC3(CCCCCCC3)C2=O)cc1	i	9.5	i	i	i
O=C(Nc1ncc(Cc2ccc(SC(F)F)cc2)s1)c1ccc(OC(F)F)cc1	i	nt	53	?	i
Cc1ccc(C(=O)O/N=C(\N)c2ccccn2)c(C)c1	i	i	77	nt	nt
C[C@H](CO)N1C[C@H](C)[C@H](CN(C)C(=O)Nc2ccc(F)cc2)Oc2c(NC(=O)Nc3cccc4ccccc34)cccc2C1=O	nt	i	i	i	i
COc1ccc(S(=O)(=O)N(C)C[C@H]2Oc3cc(Br)ccc3S(=O)(=O)N([C@H](C)CO)C[C@H]2C)cc1	i	i	i	i	?
O=C(O)c1ccc(COc2ccc(CO)cc2Cl)cc1	i	nt	nt	nt	i
O=C(C[C@@H]1CC[C@@H]2[C@H](COC[C@H](O)CN2C(=O)c2ccccc2)O1)Nc1nccs1	nt	i	i	i	i
CCCCNC(=S)Nc1ccc(Cl)cc1	i	nt	78.4	i	i
Cc1ccc(C(=O)Nc2cccc(C(=O)O)c2)cc1	nt	nt	nt	nt	117
C[C@@H]1CN([C@@H](C)CO)C(=O)c2cc(NC(=O)Nc3ccc(C(F)(F)F)cc3)ccc2O[C@@H](C)CCCCO[C@@H]1CN(C)Cc1ccncc1	nt	i	i	83	i
C[C@@H]1CN([C@H](C)CO)C(=O)c2cc(NS(=O)(=O)c3ccc(Cl)cc3)ccc2O[C@@H](C)CCCCO[C@@H]1CN(C)S(C)(=O)=O	nt	i	i	i	i
CN(C)c1nc(NCc2ccccc2)nc(SCC(=O)Nc2ccc(Cl)c(Cl)c2)n1	i	nt	nt	nt	57.1
COc1cccc(NC(=O)CSc2nc3n[nH]c(C)c3c(=N)n2-c2cccc(OC)c2)c1	i	nt	nt	nt	nt
COc1ccc(-c2nc3ccccc3s2)cc1	i	nt	79	i	i
CC(=O)Oc1ccc(OC(C)=O)c(SCCCCCCl)c1	i	i	54	i	i
COCC(=O)N1CCC2(CC1)CN(C(=O)COC)[C@H](CO)c1c2c2ccc(OC)cc2n1C	nt	i	i	nt	nt
Cc1cc(NCc2ccccn2)n2ncc(-c3ccccc3)c2n1	i	8.5	i	i	i
SMILES	FXN GAA850 act	CFTR F508del cor	EWS-Fli block	PAX8 reporter	Env fusion inh
CCOC(=O)c1sc(=S)n(C)c1NC(=O)c1ccc(OC)cc1	i	i	i	i	i
COc1ccc(S(=O)(=O)Nc2ccc3c(c2)C(=O)N([C@H](C)CO)C[C@@H](C)[C@H](CN(C)S(=O)(=O)c2ccc(F)cc2)OCCCC[C@H](C)O3)cc1	nt	i	i	79	i
O=S(=O)(Cc1ccccc1)N1CCCCN2[C@@H](CO)[C@@H](c3ccc(-c4ccccc4)cc3)[C@@H]2C1	nt	i	i	i	nt
COCCn1c(C)cc(C(=O)CSc2nnc(C)s2)c1C	i	nt	nt	75	63
Cc1ccc(S(=O)(=O)N(C)C[C@H]2Oc3ccc(NC(=O)Nc4ccc(C(F)(F)F)cc4)cc3CC(=O)N([C@@H](C)CO)C[C@H]2C)cc1	nt	i	i	98.9	94.5[16.7 µM]
O=C(C1CCCC1)N1CCCCN2[C@H](CO)[C@H](c3ccc(C#CC4(O)CCCC4)cc3)[C@H]2C1	nt	i	i	i	nt
C=CCC[C@@H](Cc1ccc(F)cc1)C(=O)OC[C@@H](NC(=O)[C@@H](CC=C)CC(=O)N[C@@H](CO)Cc1ccccc1)C(C)(C)C	i	i	i	i	i
CCc1ccc2nc(SCC(=O)Nc3ccccc3N3CCOCC3)c(C#N)cc2c1	i	i	58.6	i	i
COc1cccc(CN2[C@H](CO)[C@@H](c3ccccc3)C23CN(C(=O)C2CCC2)C3)c1	nt	i	i	nt	nt
O=C1[C@@H]2Cc3c([nH]c4ccccc34)C(c3cccc(Br)c3)N2C(=O)CN1C1CCN(Cc2ccccc2)CC1 (stereo partly drawn)	i	i	i	91	?
Cc1ccccc1NC(=O)C(Cl)=C(Cl)Cl	i	i	i	93.9	i
O=C(COc1ccc(Cl)cc1Cl)NCCCN1CCOCC1	i	nt	nt	nt	i
C[C@H](CO)N1C[C@H](C)[C@H](CN(C)C(=O)Cc2cccnc2)Oc2cc(C#Cc3ccccc3F)ccc2S1(=O)=O	nt	i	i	nt	i
COc1ccc2nc(NC(=O)C3CCN(S(=O)(=O)c4cccc5nsnc45)CC3)sc2c1	i	nt	nt	63	80
CCOC(=O)C(c1ccccc1)C(Nc1cc(C(F)(F)F)cc(C(F)(F)F)c1)c1ccccn1 (stereo not drawn)	i	i	i	i	67.2
O=C(Nc1ccc(Cl)cc1)Nc1cc([N+](=O)[O-])ccc1F	i	nt	nt	i	i
C=C(C)CSc1cc(C)nc2c(-c3ccccc3)c(C)nn12	i	i	i	i	61.1
Cc1ccc2c(c1)c1c3n2CCN(CC(N)=O)C3CCC1 (stereo not drawn)	i	i	i	96.7	81.0
C[C@H](CO)N1C[C@H](C)[C@@H](CN(C)Cc2ccc(Cl)c(Cl)c2)Oc2ccc(NC(=O)Nc3ccc(F)cc3)cc2CC1=O	nt	i	63.0	83.9	i
C[C@@H]1CN([C@H](C)CO)S(=O)(=O)c2ccc(C#CC3CC3)cc2O[C@H]1CN(C)Cc1ccccn1	nt	17	?	nt	i
COc1ccc(NC(=O)N(C)C[C@@H]2OCc3cn(nn3)CCCC(=O)N([C@@H](C)CO)C[C@@H]2C)c(OC)c1	nt	i	i	i	nt
C[C@@H]1CN([C@H](C)CO)C(=O)c2cc(NS(=O)(=O)c3ccc(F)cc3)ccc2O[C@@H](C)CCCCO[C@H]1CN(C)Cc1ccc(Cl)c(Cl)c1	nt	i	i	69.5	i
CCC(=O)Nc1ccc2c(c1)C(=O)N(C)[C@H]1CC[C@@H](CC(=O)NCCCN(C)C)O[C@H]1CO2	nt	i	i	i	i
Cc1c(C(=O)NCc2ccc(F)cc2)c(-c2ccccc2)nn1-c1ccccc1	i	nt	nt	i	i
C[C@@H]1CN([C@@H](C)CO)C(=O)c2c(c3ccccc3n2C)-c2ccccc2CO[C@@H]1CN(C)C(=O)Nc1ccc2c(c1)OCO2	nt	i	i	i	i
